Compound activity from PubChem.
KLK7 zymogen act: activators of human kallikrein-7 zymogen; activation, % at 7 µM; purified proKLK7, EDANS-DABCYL substrate fluorescence; 100% is mature enzyme control, 0% vehicle; P49862; hit rate 0.9% among 370,000;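 active = activation above the mean of all tested compounds plus 3 SD, computed per campaign excluding outliers beyond control limits, cut at about 13% in these data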
GASC-1 inh: blocks human GASC-1 demethylase activity; GST-JMJD2C(1-420) H3K9me3 demethylation, DELFIA europium; inhibition, % at 2.35 µM; hit rate 0.069% among 330,000; AID 2099;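 active = more than half of a compound's replicate wells show inhibition beyond 50%, single wells judged on their own value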;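 also: signal counts dimethyl H3K9 product captured on neutravidin plate; 0% = median of DMSO wells and 100% = 0.3 times that DMSO median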
PG9 binder: binds the HIV-1 gp120 antibody PG9. TR-FRET gp120-PG9 antibody binding. inhibition, % at 6.7 µM. hit rate 0.43% among 360,000; in the data active = inhibition above about 8.5%
PP1 inh: PP1-alpha (human) inhibition in PP5 counter-screen; P62136; purified PP1alpha, OMFP fluorescence; inhibition, % at 6.7 µM; hit rate 0.9% among 320,000;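 active = inhibition above the mean inhibition of all tested compounds plus 3 SD, computed separately for each screening campaign, cut at about 15% in these data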
PP5 inh: blocks human protein phosphatase 5 activity; purified PP5c, OMFP substrate fluorescence; inhibition, % at 6.7 µM; hit rate 0.18% among 320,000; AID 1987;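 active = inhibition above the campaign's mean inhibition across all tested compounds plus 3 SD, cut at about 9.5% in these data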;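 also: 0% = DMSO only and 100% = 100 µM cantharidin control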
Rev-erbA mod: Rev-erb alpha (human) modulation; P20393; Rev-erbα–FITC-DNA binding, fluorescence polarization, 90 min; activity, % at 10 µM; hit rate 0.79% among 370,000;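 active = activity above about 14%, limit read from the data; passing the limit was not always enough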;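 also: 0% = DMSO wells with 35 nM protein and 100% = DMSO wells with 750 nM protein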
Target sequence (P20393 whole entry, looked up): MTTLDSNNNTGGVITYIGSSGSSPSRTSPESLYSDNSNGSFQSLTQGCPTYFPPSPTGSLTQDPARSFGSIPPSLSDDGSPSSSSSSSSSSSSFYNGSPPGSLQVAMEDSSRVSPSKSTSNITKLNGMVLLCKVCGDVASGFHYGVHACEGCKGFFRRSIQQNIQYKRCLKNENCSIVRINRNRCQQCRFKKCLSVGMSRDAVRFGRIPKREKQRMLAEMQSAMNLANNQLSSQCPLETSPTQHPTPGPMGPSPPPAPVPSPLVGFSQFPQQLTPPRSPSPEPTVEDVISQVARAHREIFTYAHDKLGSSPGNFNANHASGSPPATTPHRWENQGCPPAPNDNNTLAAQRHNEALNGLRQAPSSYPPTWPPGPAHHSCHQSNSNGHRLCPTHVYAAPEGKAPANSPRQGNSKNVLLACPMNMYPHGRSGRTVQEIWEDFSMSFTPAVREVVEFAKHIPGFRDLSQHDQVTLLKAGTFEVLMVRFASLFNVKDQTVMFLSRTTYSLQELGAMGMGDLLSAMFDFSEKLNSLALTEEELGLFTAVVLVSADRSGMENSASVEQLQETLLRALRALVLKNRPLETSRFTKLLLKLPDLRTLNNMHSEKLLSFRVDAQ
KLK7 act conf: confirmation of human kallikrein-7 zymogen activators; shares compounds with KLK7 zymogen act; purified proKLK7, EDANS-DABCYL substrate fluorescence; scaled: vehicle 0, mature enzyme 100; activation, % at 7 µM; hit rate 68% among 3,200; AID 686949;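 active = activation, as change over the incubation, above the mean of all tested compounds plus 3 SD, cut at about 13% in these data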
EDANS-DABCYL int: counter-screen for kallikrein-7 activators: EDANS-DABCYL optical interference. hit rate 80% among 3,200. shares compounds with KLK7 zymogen act. AID 686952. activation, % at 7 µM. EDANS-DABCYL substrate fluorescence interference, no enzyme, 4 h; solvent 0%, active enzyme control 100%;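 active = activation above the all-compound mean plus 3 SD, ignoring values outside control-based bounds, cut at about 4.8% in these data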;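 also: value is the 4 h activation minus the activation read at time zero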
EDANS interf: optically interferes with EDANS-DABCYL fluorescence, kallikrein-7 activator counter-screen; shares compounds with KLK7 zymogen act; EDANS-DABCYL peptide fluorescence interference, no enzyme; EC50, µM; hit rate 20% among 250; AID 720493;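 active = compounds that raise the fluorescence signal in this interference counterscreen, with EC50 at or below 10 µM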;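 also: intact quenched peptide substrate alone read at 355 nm excitation and 520 nm emission; signal is fluorescence gain from T0 to T4 after four hours at room temperature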
Numbers without * were called inactive; i = inactive; · = no result given. Only some compounds are listed: those with a hit (about 2.8% of all), similar ones and a draw of the others.

SMILES	KLK7 zymogen act	GASC-1 inh	PG9 binder	PP1 inh	PP5 inh	Rev-erbA mod	KLK7 act conf	EDANS-DABCYL int	others
Nc1nc2nccc(-c3ccccn3)n2n1	11.4	10.3	-0.5	-4.0	2.2	-2.8	·	·
COC(=O)c1ccccc1NC1CC(=O)N(c2c(C)cccc2C)C1=O (stereo not drawn)	88.0*	2.0	-1.9	-12.5	5.8	0.6	48.2*	48.5*
N#Cc1ccc(-c2ccc(OCC(=O)Nc3cccnc3)cc2)cc1	18.0*	4.1	1.3	·	·	5.2	-0.6	-0.9
COc1ccc2c3c(cccc13)OC2=O	-0.5	-1.5	-1.5	-3.7	-1.8	12.1	·	·
COC(=O)[C@]12C[C@H](CC(=O)NCc3ccc(OC)c(OC)c3)C(=O)N(CCC3=CCCCC3)C1=C[C@H](C(C)(C)C)O[C@@H]2C	-0.3	·	-0.2	·	·	-7.2	·	·
CCOc1c2ccc(C(=O)NCCc3ccc(C)cc3)cc2nn1CC	-8.3	-1.7	-1.3	-2.9	0.9	-0.4	·	·
O=C(Nc1ccccn1)c1ccc([N+](=O)[O-])o1	·	-0.7	·	-2.7	1.9	·	·	·
O=C(Nc1ccc(F)cc1)Nc1nc2ncccn2c1-c1ccc(F)cc1	12.2	·	·	·	·	1.7	·	·
COc1ccc(/C=C/C(=O)c2ccccc2)cc1COc1ccccc1F	263.4*	8.1	-2.8	0.6	0.0	-1.4	-17.0	80.2*
Clc1ccc(-c2ccc(-c3nn4c(-c5ccco5)nnc4s3)o2)cc1	0.2	-5.3	-0.4	-8.0	1.1	-11.8	·	·
O=c1cccc2n1Cc1cc3ccccc3nc1-2	47.2*	0.3	0.6	-1.8	-0.7	-2.9	60.0*	69.0*
COc1ccc2ccccc2c1C=NNC(=O)CN1CCN(Cc2ccccc2)CC1	0.1	·	·	·	·	0.2	·	·
CC(=O)Nc1ccc2[nH]c(C)cc(=O)c2c1	-0.2	-4.3	-2.5	-3.9	-2.4	-5.9	·	·
COC(=O)CSc1ccc2nnc(-c3ccc(OC)c(OC)c3)n2n1	0.2	1.3	-2.3	-2.8	-0.1	-2.0	·	·
COc1ccc2cc(CN(CCCN3CCOCC3)Cc3nnnn3C3CCCC3)c(=O)[nH]c2c1	16.5*	-4.0	-0.3	-1.6	2.5	-1.2	0.5	0.7
CC1=C(C(=O)OCC2CCCO2)C(c2ccncc2)C2=C(CC(C)(C)CC2=O)N1 (stereo not drawn)	13.0*	1.0	-1.0	2.5	-4.5	-5.7	21.3*	29.3*
CCCC1(c2ccccc2)NC(=O)N(CC(=O)Nc2cc(C)on2)C1=O (stereo not drawn)	0.3	0.3	0.1	0.0	-0.9	0.5	·	·
O=C(COC(=O)c1cc(Cl)ccc1O)Nc1ccc2c(c1)OCCO2	18.9*	4.6	0.7	-4.0	0.0	0.5	19.0*	16.3*
COCCCNc1oc(/C=C/c2ccccc2)nc1C#N	43.5*	4.4	2.1	0.8	2.7	-1.8	56.9*	61.1*
Cc1cc(-c2ccccc2)c2ccc(NC(=O)C(C)(C)C)nc2n1	33.0*	-6.2	-2.5	-2.5	2.6	5.6	1.2	0.7
CC1CN(Cc2c(O)ccc3c(=O)c(-c4ccccc4Cl)coc23)CC(C)O1 (stereo not drawn)	89.7*	i	-0.8	1.6	-1.0	-2.8	26.1*	29.6*
Cc1oc2c(c(C)cc3oc(=O)c(CC(=O)N[C@H](C(=O)O)C(C)C)c(C)c32)c1C	15.5*	-1.5	0.5	·	·	-3.7	5.8	13.4*
Cc1cc(N2CCCC2)nc2ccc(NC(=S)NCCCOC(C)C)cc12	15.5*	-5.4	-0.8	-2.4	3.9	-0.4	14.1*	12.0*	EDANS interf=>69.5
O=C(NC1CCCCN(Cc2ccc(Cl)cc2)C1=O)c1ccc2ccccc2c1 (stereo not drawn)	0.6	·	·	·	·	1.0	·	·
CN1CCN(C(=O)c2cccc(-c3cccc4nccn34)c2)CC1	-0.4	·	-1.0	·	·	-1.7	·	·
SMILES	KLK7 zymogen act	GASC-1 inh	PG9 binder	PP1 inh	PP5 inh	Rev-erbA mod	KLK7 act conf	EDANS-DABCYL int	others
COc1cc(/C=C/C(=O)c2ccc(O)cc2)ccc1OCC#N	15.8*	-16.5	0.8	-0.1	2.5	3.2	3.0	4.2*
COc1ccc(-c2ccnc3c(C#N)cnn23)cc1	59.8*	-13.0	0.7	-0.7	-1.4	1.7	68.8*	84.9*
CCC(=O)NCCNc1nc2cc(C)c(C)cc2cc1C#N	3.3	6.6	-0.1	-1.6	-0.8	-2.4	·	·
C#CCOCCOCCOCCNc1nc(N2CCN(C(=O)CCCCCCCCCCNC(=O)[C@H](CCC(=O)O)n3cc(CCCCCN)nn3)CC2)nc(N2CCN(C(=O)CCCCCCCCCCNC(=O)[C@@H]([C@H](C)O)n3cc(C)nn3)CC2)n1	·	-5.6	·	4.0	2.5	·	·	·
CCOc1ccc(/C=C2/Sc3ccc(C(=O)N4CCOCC4)cc3N(C)C2=O)cc1OC	-0.4	-36.4	-3.8	-3.1	-0.9	-4.9	·	·
Cc1ccc(C2OC34CCCCCC3C(C#N)(C(=N)O4)C2(C#N)C#N)cc1 (stereo not drawn)	15.9*	-19.5	-2.7	-1.2	1.0	1.8	29.1*	34.2*
O=C(Nc1nc2ncccn2c1-c1ccc(F)cc1)c1ccccc1	2.8	·	·	·	·	-3.9	·	·
Cn1c(=O)oc2cc(S(=O)(=O)N3CCN(C(=O)C4CCCO4)CC3)ccc21 (stereo not drawn)	0.7	·	·	·	·	-1.1	·	·
